Cytotoxicity call data for 68 molecules are collected here from the antibiotic and cytotoxicity screens of Wong et al. (2023).

The whole screen tested about 39,000 compounds, of which about 1,500 (3.8%) were called active. What follows is part of a selection rich in actives, with near analogues and random picks from the rest.

This test has as its system HSkMC (human skeletal muscle cells). Description: cytotoxicity call (relative viability < 0.9). The following applies: 10 µM.
With `C[C@@H]1CN([C@@H](C)CO)C(=O)c2cc(NC(=O)Nc3ccc(F)cc3)ccc2O[C@@H](C)CCCCO[C@H]1CN(C)CC1CCCCC1`, the cytotoxicity call was “inactive”.

Consider `Cc1ccc(S(=O)(=O)Nc2ccc3c(c2)C(=O)N([C@@H](C)CO)C[C@@H](C)[C@@H](CN(C)S(=O)(=O)c2ccc(C)cc2)OCCCC[C@H](C)O3)cc1`, for which the cytotoxicity call is “inactive”. As to `C[C@@H]1CN([C@@H](C)CO)C(=O)c2cc(NC(=O)NC3CCCCC3)ccc2O[C@H]1CN(C)C(=O)Nc1cccc2ccccc12`, the cytotoxicity call was “inactive”. Under `C[C@@H]1CCCCO[C@H](CN(C)S(=O)(=O)c2ccc(Cl)cc2)[C@H](C)CN([C@H](C)CO)C(=O)c2cc(NS(=O)(=O)c3ccccc3)ccc2O1` stands “inactive”; under `CC(C)(C)OC(=O)NCCOCCOCCOc1ccc(N(C(=O)CCl)[C@@H](C(=O)NCCc2ccccc2)c2cccs2)cc1Cl`, “active”. The same measure for `C[C@H]1CN([C@@H](C)CO)C(=O)c2cccc(NC(=O)Nc3ccccc3)c2O[C@H]1CN(C)Cc1ccc(-c2ccccc2)cc1`: “inactive”; for `C[C@H](CO)N1C[C@H](C)[C@@H](CN(C)S(=O)(=O)c2cn(C)cn2)Oc2ccc(NC(=O)Cn3cnnn3)cc2C1=O`: “inactive”; for `Cc1ccc(S(=O)(=O)Nc2ccc3c(c2)C(=O)N([C@@H](C)CO)C[C@@H](C)[C@@H](CN(C)C(=O)c2ccccc2)OCCCC[C@H](C)O3)cc1`: “inactive”. The same measure for `O=C(C[C@@H]1CC=CC[C@H](NC(=O)OCC2c3ccccc3-c3ccccc32)C(=O)OC[C@H](Cc2ccccc2)NC1=O)N[C@H](CO)Cc1ccccc1`: “inactive”; for `C=CC[C@@H](CC(=O)N(CCO)Cc1ccccc1)C(=O)NC[C@@H](OC(=O)[C@@H](CC=C)Cc1ccc(F)cc1)c1ccccc1`: “inactive”. With `C[C@H](CO)N1C[C@H](C)[C@H](CN(C)C(=O)Nc2ccc(C(F)(F)F)cc2)Oc2ccc(NC(=O)Nc3ccc(C(F)(F)F)cc3)cc2C1=O`, the cytotoxicity call is “inactive”. Take `O=C(/C=C/c1ccc(O)c(O)c1)O[C@H]1[C@H](O)C[C@](OC(=O)/C=C/c2ccc(O)c(O)c2)(C(=O)O)C[C@H]1O`: the cytotoxicity call was “inactive”. Under `C[C@@H]1O[C@@H](O[C@H]2[C@H](Oc3cc(O)c4c(c3)O[C@H](c3ccc(O)cc3)CC4=O)O[C@H](CO)[C@@H](O)[C@@H]2O)[C@H](O)[C@H](O)[C@H]1O` stands “inactive”; under `COc1ccc(S(=O)(=O)Nc2ccc3c(c2)C(=O)N([C@H](C)CO)C[C@@H](C)[C@@H](CN(C)Cc2ccc(Cl)c(Cl)c2)O3)cc1`, “inactive”; under `COC(=O)[C@@H](NC(=O)Cn1cc(COc2ccccc2/C=C(C)/C=C/C(=O)NO)nn1)c1ccccc1`, “inactive”.

On to `COc1ccccc1CNC(=O)C[C@H]1C[C@@H]2c3cc(NC(=O)NC4CCCC4)ccc3O[C@@H]2[C@@H](CO)O1`, for which the cytotoxicity call is “inactive”. The same measure for `Cc1ccccc1-c1ccc2c(c1)O[C@@H](CN(C)C(=O)Nc1ccc(C(F)(F)F)cc1)[C@@H](C)CN([C@@H](C)CO)S2(=O)=O`: “active”.

On to `C[C@@H]1CN([C@H](C)CO)C(=O)c2cc(NC(=O)Cc3ccccc3)ccc2O[C@@H]1CN(C)C(=O)Nc1ccc(C(F)(F)F)cc1`, for which the cytotoxicity call was “inactive”. Under `COc1ccc2[nH]c3c(-c4cccc5ccccc45)nccc3c2c1` stands “active”. Under `C[C@@H]1CCCCO[C@@H](CN(C)Cc2ccc3c(c2)OCO3)[C@@H](C)CN([C@@H](C)CO)C(=O)c2cc(NC(=O)Nc3ccc(C(F)(F)F)cc3)ccc2O1` stands “active”.

For `C=CC[C@@H](CC(=O)N[C@H](CO)Cc1ccccc1)C(=O)NC[C@H](OC(=O)[C@@H](CC=C)Cc1ccc(F)cc1)c1ccccc1`, the cytotoxicity call is “active”. The same measure for `N#C[C@H]1N[C@@H](CO)[C@@H]1c1ccccc1`: “inactive”; for `CS(=O)(=O)Cc1nc2ccccc2oc1=O`: “inactive”.

As to `O=C(Nc1ccc(C(F)(F)F)cc1)Nc1ccc2c(c1)[C@H]1C[C@H](CC(=O)N3CCc4ccccc4C3)O[C@H](CO)[C@H]1O2`, the cytotoxicity call is “active”. The same measure for `Cc1noc(C)c1NC(=O)Nc1ccc2c(c1)CC(=O)N([C@@H](C)CO)C[C@H](C)[C@H](CN(C)S(=O)(=O)c1cccs1)O2`: “inactive”. The same measure for `C[C@H]1CN([C@@H](C)CO)C(=O)c2cccc(NC(=O)c3cnccn3)c2O[C@H]1CN(C)Cc1ccncc1`: “inactive”.

As for `Cc1noc(C)c1S(=O)(=O)Nc1ccc2c(c1)C(=O)N([C@H](C)CO)C[C@@H](C)[C@@H](CN(C)CC1CCCCC1)OCCCC[C@@H](C)O2`, the cytotoxicity call is “inactive”. The same measure for `C[C@@H]1CN([C@H](C)CO)C(=O)c2cccc(NC(=O)Nc3ccccc3)c2O[C@@H]1CN(C)Cc1ccc(-c2ccccc2)cc1`: “inactive”; for `O=C(O)CNC(=O)C(=O)O`: “active”; for `COc1ccc(C#Cc2cccc(-c3nc(C(=O)N4CCN(Cc5ccccc5)CC4)cc4c3[C@@H](CCO)N(S(=O)C(C)(C)C)C4)c2)cc1OC` (stereo partly drawn): “inactive”. Regarding `C[C@H]1CCCCO[C@H](CN(C)S(=O)(=O)c2ccccc2)[C@@H](C)CN([C@@H](C)CO)C(=O)c2cc(NS(=O)(=O)c3cn(C)cn3)ccc2O1`, the cytotoxicity call is “inactive”. On to `Cc1cc(C)c(C)c(C(=O)O)c1C`, for which the cytotoxicity call was “inactive”.

Consider `Cc1ccc(S(=O)(=O)Nc2ccc3c(c2)C(=O)N([C@H](C)CO)C[C@@H](C)[C@@H](CN(C)C(=O)C2CCCCC2)OCCCC[C@H](C)O3)cc1`, for which the cytotoxicity call was “inactive”. Under `C[C@H]1CN([C@@H](C)CO)C(=O)Cc2cc(NC(=O)C3CCCCC3)ccc2O[C@@H]1CN(C)Cc1ccc(-c2ccccc2)cc1` stands “inactive”; under `C[C@@H]1CN([C@H](C)CO)C(=O)c2cc(NC(=O)NC3CCCCC3)ccc2O[C@H]1CN(C)C(=O)Nc1cccc2ccccc12`, “inactive”. In the case of `COc1ccc(S(=O)(=O)N2C[C@H](O)COC[C@H]3O[C@H](CC(=O)NCCCN4CCOCC4)CC[C@@H]32)cc1`, the cytotoxicity call is “inactive”. Under `C[C@H]1CN([C@@H](C)CO)C(=O)Cc2cc(NC(=O)Nc3ccc(C(F)(F)F)cc3)ccc2O[C@@H]1CN(C)Cc1ccc(C(=O)O)cc1` stands “inactive”; under `C[C@@H]1CCCCO[C@@H](CN(C)Cc2ccc(Cl)c(Cl)c2)[C@H](C)CN([C@H](C)CO)C(=O)c2cc(NC(=O)NC3CCCCC3)ccc2O1`, “inactive”; under `C[C@@H]1CCCCO[C@H](CN(C)Cc2ccc(C(F)(F)F)cc2)[C@@H](C)CN([C@H](C)CO)C(=O)c2cc(NC(=O)NC3CCCCC3)ccc2O1`, “inactive”. Under `CS(=O)(=O)N1C[C@H]2COC[C@@]2(C(=O)NCc2ccccn2)C1` stands “inactive”; under `Cc1cn(CCC#N)c2ccccc12`, “inactive”; under `CC(C)(C)[S@](=O)N1Cc2cc(C(=O)N3CCCCC3)nc(-c3cccc(C4=CCCC4)c3)c2[C@@H]1CCO`, “inactive”. The same measure for `CC(C)NC(=O)N[C@H]1C=C[C@H](CC(=O)NCCN2CCCC2)O[C@H]1CO`: “inactive”; for `COc1ccc(S(=O)(=O)Nc2ccc3c(c2)C(=O)N([C@H](C)CO)C[C@@H](C)[C@@H](CN(C)Cc2ccncc2)O3)cc1`: “inactive”; for `C[C@@H]1CN([C@H](C)CO)C(=O)c2cc(NC(=O)c3ccncc3)ccc2O[C@@H](C)CCCCO[C@@H]1CN(C)C(=O)C1CCCCC1`: “inactive”.

For the molecule `C[C@@H]1CCCCO[C@@H](CN(C)Cc2ccc3c(c2)OCO3)[C@@H](C)CN([C@H](C)CO)C(=O)c2cc(NS(=O)(=O)c3ccc(Cl)cc3)ccc2O1`, the cytotoxicity call is “inactive”. For `COc1ccc(CN(C)C[C@H]2OCCCC[C@H](C)Oc3ccc(NC(=O)c4ccccc4)cc3C(=O)N([C@@H](C)CO)C[C@H]2C)cc1`, the cytotoxicity call was “inactive”. Consider `CC[C@@H]1/C=C(\C)C[C@H](C)C[C@H](OC)[C@H]2O[C@@](O)(C(=O)C(=O)N3CCCC[C@H]3C(=O)O[C@H](/C(C)=C/[C@@H]3CC[C@H](Cl)[C@H](OC)C3)[C@H](C)[C@@H](O)CC1=O)[C@H](C)C[C@@H]2OC`, for which the cytotoxicity call was “inactive”.

On to `C[C@@H]1CN([C@H](C)CO)S(=O)(=O)c2ccc(Br)cc2O[C@@H]1CN(C)S(=O)(=O)c1ccc(F)cc1`, for which the cytotoxicity call is “inactive”. `COc1ccc(S(=O)(=O)N(C)C[C@@H]2Oc3ccc(NC(=O)Nc4cccc5ccccc45)cc3C(=O)N([C@@H](C)CO)C[C@H]2C)cc1`: the cytotoxicity call is “active”. Under `C[C@@H]1CCCCO[C@H](CN(C)S(=O)(=O)c2ccc(F)cc2)[C@@H](C)CN([C@H](C)CO)C(=O)c2cc(NC(=O)Nc3ccc(C(F)(F)F)cc3)ccc2O1` stands “inactive”; under `COc1cccc(NC(=O)C[C@H]2CC[C@H]3[C@H](COc4ccc(NC(=O)C5CCOCC5)cc4C(=O)N3C)O2)c1`, “inactive”.

Consider `C[C@H](CO)N1C[C@H](C)[C@@H](CN(C)Cc2ccccc2)OCc2ccccc2-c2c(n(C)c3ccccc23)C1=O`, for which the cytotoxicity call was “inactive”. Turning to `CO[C@@H]1CN(C)C(=O)c2cc(NC(=O)NC(C)C)ccc2OC[C@H](C)N(Cc2ccc(-c3ccccn3)cc2)C[C@@H]1C`, the cytotoxicity call is “inactive”. Under `C[C@@H]1CN([C@H](C)CO)C(=O)c2cc(NC(=O)Cc3cn(C)c4ccccc34)ccc2O[C@H]1CN(C)Cc1ccc(C(F)(F)F)cc1` stands “inactive”. The same measure for `CNC(=O)CN1CCO[C@H]2CN(C(=O)c3cnccn3)C[C@@H]21`: “inactive”; for `COc1ccc(CN(C)C[C@H]2Oc3ccc(NC(=O)Nc4cccc5ccccc45)cc3CC(=O)N([C@@H](C)CO)C[C@@H]2C)cc1`: “inactive”; for `O=C1C=CC(=O)N1`: “active”. The same measure for `O=C(C[C@@H]1CC[C@H]2[C@@H](COC[C@@H](O)CN2S(=O)(=O)c2ccc(Oc3ccccc3)cc2)O1)NCCN1CCCCC1`: “inactive”. With `C[C@H]1CN([C@@H](C)CO)C(=O)c2cc(NC(=O)Nc3ccc4c(c3)OCO4)ccc2O[C@@H]1CN(C)C(=O)Nc1cccc2ccccc12`, the cytotoxicity call was “inactive”. Under `C[C@H]1CCCCO[C@@H](CN(C)C(=O)Nc2ccc3c(c2)OCO3)[C@@H](C)CN([C@@H](C)CO)C(=O)c2cc(NC(=O)Cc3ccccc3)ccc2O1` stands “inactive”. Under `C[C@@H]1CCCCO[C@H](CN(C)C(=O)Nc2ccc3c(c2)OCO3)[C@H](C)CN([C@@H](C)CO)C(=O)c2cc(NC(=O)Nc3ccc(F)cc3)ccc2O1` stands “inactive”; under `COc1ccc(S(=O)(=O)Nc2ccc3c(c2)C(=O)N([C@@H](C)CO)C[C@@H](C)[C@@H](CN(C)Cc2ccc(Cl)c(Cl)c2)OCCCC[C@@H](C)O3)cc1`, “active”; under `C[C@@H]1CN([C@@H](C)CO)C(=O)Cc2cc(NS(C)(=O)=O)ccc2O[C@@H]1CN(C)Cc1ccc(C(F)(F)F)cc1`, “inactive”. As for `CC(C)=CCc1c(O)cc2oc(C)cc(=O)c2c1O`, the cytotoxicity call was “inactive”. Under `CNC(=O)c1c(F)cccc1Nc1nc(Nc2cc3c(cc2OC)CCN3C(=O)CN(C)C)nc2[nH]ccc12` stands “active”; under `C[C@@H]1CN([C@@H](C)CO)S(=O)(=O)c2ccc(C#Cc3ccncc3)cc2O[C@H]1CN(C)C(=O)Nc1ccc2c(c1)OCO2`, “active”. The same measure for `C[C@@H]1CCCCO[C@@H](CN(C)C(=O)NC2CCCCC2)[C@H](C)CN([C@@H](C)CO)C(=O)c2cc(NC(=O)Nc3ccc(C(F)(F)F)cc3)ccc2O1`: “inactive”.
